# Values joined by “and” are separate entries in the source; they are usually repeats but may differ in a detail not shown here. Identical values can stand only once. Like-named read-outs stand apart in the source and are kept apart here.
# What was measured:
# CHEK1 = settings: concentration: 1 μM, replicates: in singlicate; n = 1
# CHEK2 = settings: concentration: 1 μM, replicates: in singlicate, n = 1
# CIT = settings: concentration: 1 μM, replicates: in singlicate, n = 1
# CLK1 = settings: concentration: 1 μM, replicates: in singlicate, n = 1
# CLK2 = settings: concentration: 1 μM, replicates: in singlicate; n = 1
# CLK3 = settings: concentration: 1 μM, replicates: in singlicate, n = 1
# CLK4 = settings: concentration: 1 μM, replicates: in singlicate, n = 1
# CSF1R-autoinhibited = settings: concentration: 1 μM, replicates: in singlicate, n = 1
# CSF1R = settings: concentration: 1 μM, replicates: in singlicate, n = 1
# CSK = settings: concentration: 1 μM, replicates: in singlicate, n = 1
# CSNK1A1L = settings: concentration: 1 μM, replicates: in singlicate; n = 1
# CSNK1A1 = settings: concentration: 1 μM, replicates: in singlicate; n = 1
# CSNK1D = settings: concentration: 1 μM, replicates: in singlicate, n = 1
# CSNK1E = settings: concentration: 1 μM, replicates: in singlicate; n = 1
# CSNK1G1 = settings: concentration: 1 μM, replicates: in singlicate, n = 1
# CSNK1G2 = settings: concentration: 1 μM, replicates: in singlicate, n = 1
# CSNK1G3 = settings: concentration: 1 μM, replicates: in singlicate, n = 1
# CSNK2A1 = settings: concentration: 1 μM, replicates: in singlicate, n = 1
# CSNK2A2 = settings: concentration: 1 μM, replicates: in singlicate, n = 1
# CTK = tested on: T1, CTK; settings: concentration: 1 μM, replicates: in singlicate, n = 1
# T1 construct: gene MATK
# 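Note: KINOMEscan kinase panel screen.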
compound,measurement,setting,value
COc1cc2c(cc1OC[C@@H](O)CO)ncc1c3ccc(C#N)cc3[nH]c21,%Inh,CHEK1,7%
same,%Inh,CHEK2,48%
same,%Inh,CIT,94.8%
same,%Inh,CLK1,89%
same,%Inh,CLK2,88%
same,%Inh,CLK3,2%
same,%Inh,CLK4,89%
same,%Inh,CSF1R-autoinhibited,96.6%
same,%Inh,CSF1R,44%
same,%Inh,CSK,1%
same,%Inh,CSNK1A1L,0%
same,%Inh,CSNK1A1,9%
same,%Inh,CSNK1D,0%
same,%Inh,CSNK1E,0%
same,%Inh,CSNK1G1,0%
same,%Inh,CSNK1G2,0%
same,%Inh,CSNK1G3,0%
same,%Inh,CSNK2A1,81%
same,%Inh,CSNK2A2,93.9%
same,%Inh,CTK,18%
Cc1nnc(-c2ccc(C)c(-c3ccc(C(=O)Nc4ccc(NS(C)(=O)=O)cc4)cc3)c2)o1 [GW702865],%Inh,CHEK1,0%
same,%Inh,CHEK2,30%
same,%Inh,CIT,7%
same,%Inh,CLK1,2%
same,%Inh,CLK2,0%
same,%Inh,CLK3,2%
same,%Inh,CLK4,0%
same,%Inh,CSF1R-autoinhibited,37%
same,%Inh,CSF1R,1%
same,%Inh,CSK,0%
same,%Inh,CSNK1A1L,0%
same,%Inh,CSNK1A1,0%
same,%Inh,CSNK1D,14%
same,%Inh,CSNK1E,0%
same,%Inh,CSNK1G1,0%
same,%Inh,CSNK1G2,15%
same,%Inh,CSNK1G3,17%
same,%Inh,CSNK2A1,0%
same,%Inh,CSNK2A2,15%
same,%Inh,CTK,0%
CN(C(=O)c1ccc(-c2cc(-c3c[nH]nc3-c3ccccn3)ccn2)cc1)C1CCOCC1 [GW810083],%Inh,CHEK1,0%
same,%Inh,CHEK2,12%
same,%Inh,CIT,5%
same,%Inh,CLK1,23%
same,%Inh,CLK2,0%
same,%Inh,CLK3,0%
same,%Inh,CLK4,0%
same,%Inh,CSF1R-autoinhibited,31%
same,%Inh,CSF1R,20%
same,%Inh,CSK,0%
same,%Inh,CSNK1A1L,8%
same,%Inh,CSNK1A1,37%
same,%Inh,CSNK1D,29%
same,%Inh,CSNK1E,42%
same,%Inh,CSNK1G1,5%
same,%Inh,CSNK1G2,0%
same,%Inh,CSNK1G3,0%
same,%Inh,CSNK2A1,0%
same,%Inh,CSNK2A2,0%
same,%Inh,CTK,5%
CN1c2ccc(CNc3ccc(F)cc3)cc2-c2c(cnn2C)S1(=O)=O,%Inh,CHEK1,0%
same,%Inh,CHEK2,0%
same,%Inh,CIT,1%
same,%Inh,CLK1,0%
same,%Inh,CLK2,11%
same,%Inh,CLK3,0%
same,%Inh,CLK4,17%
same,%Inh,CSF1R-autoinhibited,1%
same,%Inh,CSF1R,0%
same,%Inh,CSK,0%
same,%Inh,CSNK1A1L,0%
same,%Inh,CSNK1A1,1%
same,%Inh,CSNK1D,0%
same,%Inh,CSNK1E,0%
same,%Inh,CSNK1G1,0%
same,%Inh,CSNK1G2,0%
same,%Inh,CSNK1G3,0%
same,%Inh,CSNK2A1,0%
same,%Inh,CSNK2A2,0%
same,%Inh,CTK,0%
Cc1cccc(Cn2ccn3c(=O)cc(N4CCOCC4)nc23)c1 [GSK2297542],%Inh,CHEK1,13%
same,%Inh,CHEK2,4%
same,%Inh,CIT,23%
same,%Inh,CLK1,50%
same,%Inh,CLK2,20%
same,%Inh,CLK3,58%
same,%Inh,CLK4,45%
same,%Inh,CSF1R-autoinhibited,8%
same,%Inh,CSF1R,11%
same,%Inh,CSK,55%
same,%Inh,CSNK1A1L,18%
same,%Inh,CSNK1A1,19%
same,%Inh,CSNK1D,48%
same,%Inh,CSNK1E,55%
same,%Inh,CSNK1G1,27%
same,%Inh,CSNK1G2,16%
same,%Inh,CSNK1G3,25%
same,%Inh,CSNK2A1,2%
same,%Inh,CSNK2A2,22%
same,%Inh,CTK,0%
NS(=O)(=O)c1cccc(-c2ccc3nccc(-c4cccc(S(N)(=O)=O)c4)c3c2)c1 [GW867253],%Inh,CHEK1,0%
same,%Inh,CHEK2,0%
same,%Inh,CIT,0%
same,%Inh,CLK1,0%
same,%Inh,CLK2,25%
same,%Inh,CLK3,0%
same,%Inh,CLK4,1%
same,%Inh,CSF1R-autoinhibited,0%
same,%Inh,CSF1R,0%
same,%Inh,CSK,0%
same,%Inh,CSNK1A1L,0%
same,%Inh,CSNK1A1,0%
same,%Inh,CSNK1D,0%
same,%Inh,CSNK1E,12%
same,%Inh,CSNK1G1,0%
same,%Inh,CSNK1G2,0%
same,%Inh,CSNK1G3,0%
same,%Inh,CSNK2A1,0%
same,%Inh,CSNK2A2,22%
same,%Inh,CTK,31%
O=c1cc(N2CCOCC2)nc2n(Cc3cccc4ccccc34)ccn12 [GSK2333389],%Inh,CHEK1,20%
same,%Inh,CHEK2,0%
same,%Inh,CIT,9%
same,%Inh,CLK1,48%
same,%Inh,CLK2,3%
same,%Inh,CLK3,0%
same,%Inh,CLK4,31%
same,%Inh,CSF1R-autoinhibited,0%
same,%Inh,CSF1R,4%
same,%Inh,CSK,0%
same,%Inh,CSNK1A1L,11%
same,%Inh,CSNK1A1,13%
same,%Inh,CSNK1D,42%
same,%Inh,CSNK1E,20%
same,%Inh,CSNK1G1,0%
same,%Inh,CSNK1G2,0%
same,%Inh,CSNK1G3,20%
same,%Inh,CSNK2A1,13%
same,%Inh,CSNK2A2,0%
same,%Inh,CTK,1%
Cl.Cl.Cl.Fc1ccc(-c2ncn(C3CCNCC3)c2-c2ccnc(Nc3ccccc3)n2)cc1 [SB-238039],%Inh,CHEK1,0%
same,%Inh,CHEK2; 1 µM,0% and 39%
same,%Inh,CIT; 1 µM,99.5% and 97.5%
same,%Inh,CLK1; 1 µM,0% and 1%
same,%Inh,CLK2,0%
same,%Inh,CLK3; 1 µM,6% and 21%
same,%Inh,CLK4; 1 µM,37% and 14%
same,%Inh,CSF1R-autoinhibited; 1 µM,27% and 19%
same,%Inh,CSF1R; 1 µM,1% and 14%
same,%Inh,CSK; 1 µM,0% and 10%
same,%Inh,CSNK1A1L,98.9%
same,%Inh,CSNK1A1,97.7%
same,%Inh,CSNK1D; 1 µM,95.2% and 93.4%
same,%Inh,CSNK1E,99.9%
same,%Inh,CSNK1G1; 1 µM,78% and 75%
same,%Inh,CSNK1G2; 1 µM,99.5% and 98.9%
same,%Inh,CSNK1G3; 1 µM,99.2% and 96.6%
same,%Inh,CSNK2A1; 1 µM,0% and 19%
same,%Inh,CSNK2A2; 1 µM,0% and 25%
same,%Inh,CTK; 1 µM,40% and 1%
Fc1ccc(-c2ncn(CCCN3CCOCC3)c2-c2cccnc2)cc1 [SB-211743],%Inh,CHEK1,0%
same,%Inh,CHEK2,0%
same,%Inh,CIT,0%
same,%Inh,CLK1,24%
same,%Inh,CLK2,0%
same,%Inh,CLK3,11%
same,%Inh,CLK4,2%
same,%Inh,CSF1R-autoinhibited,0%
same,%Inh,CSF1R,0%
same,%Inh,CSK,0%
same,%Inh,CSNK1A1L,0%
same,%Inh,CSNK1A1,22%
same,%Inh,CSNK1D,4%
same,%Inh,CSNK1E,24%
same,%Inh,CSNK1G1,0%
same,%Inh,CSNK1G2,0%
same,%Inh,CSNK1G3,17%
same,%Inh,CSNK2A1,0%
same,%Inh,CSNK2A2,0%
same,%Inh,CTK,32%
O=C(NOCC1CC1)c1ccc(F)c(F)c1Nc1ccc(I)cc1Cl,%Inh,CHEK1,0%
same,%Inh,CHEK2,21%
same,%Inh,CIT,0%
same,%Inh,CLK1,0%
same,%Inh,CLK2,3%
same,%Inh,CLK3,0%
same,%Inh,CLK4,0%
same,%Inh,CSF1R-autoinhibited,0%
same,%Inh,CSF1R,0%
same,%Inh,CSK,0%
same,%Inh,CSNK1A1L,0%
same,%Inh,CSNK1A1,3%
same,%Inh,CSNK1D,0%
same,%Inh,CSNK1E,3%
same,%Inh,CSNK1G1,0%
same,%Inh,CSNK1G2,0%
same,%Inh,CSNK1G3,0%
same,%Inh,CSNK2A1,0%
same,%Inh,CSNK2A2,18%
same,%Inh,CTK,0%
